Hit rate of the full screen: of about 210,000 compounds, about 730 (0.35%) were called active. Inconclusive results (about 1%) are left out. The list comes from a sample in which actives are over-represented; it also holds similar structures and randomly drawn compounds. Unmarked numbers belong to inactive results. The call rests on the fitted dose curve; in most records, active means well fitted inhibition curve with a large enough effect; inconclusive means small, poorly fitted or top-dose-only effect; inactive means no such curve, though single readings can be large or run the other way.
Test: qHTS Assay for Identifying the Cell-Membrane Permeable IMPase Inhibitors: Potentiation with Lithium;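 further: IP1 builds up when IMPase is blocked and the TR-FRET signal falls; nearly all actives have a fitted effect of over 50% in size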;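 on activity, negative = IMPase inhibition: plate controls were basal vehicle for no effect and high inhibitor control for full effect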
Conditions: CHO-M1 cells, IP1 TR-FRET (IP-One), carbachol + lithium; series mostly up to 59.4 µM; activity, negative = IMPase inhibition: at the top concentration
Description: NIH Chemical Genomics Center [NCGC]
NIH Molecular Libraries Probe Production centers Network [MLPCN]
Assay Submitter (PI): Wei Zheng
Lithium has been widely used for the treatment of bipolar disorder. But lithium has a narrow therapeutic index and it can cause side effects such as thirst, weight gain, tremor, polyuria and memory problems. Although the mechanism for lithium action in treatment of bipolar disorder is still not fully understood, inhibition of inositol monophosphatase (IMPase) and the subsequent depletion of the inositol pool in living cells have been implicated as the primary therapeutic benefit of lithium therapy. Therefore, a selective IMPase inhibitor with reduced side effects might be a good drug candidate to replace lithium for the treatment of bipolar disorder. Several IMPase inhibitors have been discovered previously. However, they are not suitable for therapeutic use because of their poor cell membrane penetrability or oral bioavailability; the development of new cell-permeable IMPase inhibitors is needed.
IMPase catalyzes the hydrolysis of inositol-1-phosphate (IP1) to release free inositol. Binding of an agonist to a Gq coupled GPCR results in the activation of PLC, which hydrolyzes the PIP2 to form inositol-1,4,5-trisphosphate (IP3) and diacyl glycerol (DAG). While DAG activates protein kinase C (PKC), IP3 triggers the elevation of intracellular free Ca2+. The IP3 is very rapidly inactivated by hydrolysis to IP2, IP1 and then inositol by a series of enzymes including IMPase. Free inositols are used for synthesis of PI and thus start another inositol cycle.
To identify new cell-permeable IMPase inhibitors, we developed a cell-based IMPase assay in which the cytosolic IP1 is measured by a time-resolved fluorescence resonance energy transfer (TR-FRET) assay. In this assay, an IP1 specific antibody is used to detect the labeled IP1 tracer. When the cell lysate contains the elevated IP1 due to the inhibition of IMPase, the TR-FRET between the labeled antibody and IP1 tracer is disrupted resulting in a reduction in the total signal. Since the TR-FRET is used, this cell-based assay is a homogenous assay without cell wash and medium change that is suitable for assay miniaturization and HTS. In this particular assay, a small amount of lithium is added to potentiate the response of weak activators.
NCGC Assay Protocol Summary:
A Chinese hamster ovary (CHO) cell line stably expressing the M1 receptor (CHO-M1) was obtained from ATCC and maintained in F-12 Kaighn's media (Invitrogen, Carlsbad, CA) supplemented with 10 % FBS, 100 units/ml penicillin, 100 ug/ml streptomycin and 250 ug/ml geneticin at 37C, 5% CO2 in a humidified atmosphere. Before the assay, aliquots of cells were frozen and stored at -135C. The assay was performed in 1536-well format. Data are reported for both the ratio of the two emission wavelengths, and also for the component 'donor' channel, Em2=620. […] AC50 values were determined from concentration-response data modeled with the standard Hill equation.
(1) Frozen CHO-M1 cells were thaw, washed once with fresh media and resuspended in F12K media containing 10% FBS, 100 units/ml penicillin and 100 ug/ml streptomycin. Cells were plated at 4ul/well (2000 cells) in white, tissue culture treated 1536-well plates, and then cultured at 37C, 5 % CO2 for 16 to 30 hours.
(2) Add 23 nl/well of compound in DMSO solution. The final titration for each compound was between 0.6 nM and 46 uM.
(4) Incubation at 37C, 5 % CO2 for 30 min.
(5) Add 1 ul/well of d2-conjugated IP1 (d2-IP1) and 1 ul/well of Eu+ cryptate conjugated anti-IP1 antibody (Eu+-Ab) prepared in the cell lysis buffer, both from the IP-One kit (Cisbio, MA).
(6) Incubate at room temperature for 10 minutes.
(7) Detect the assay plate (Ex = 320, Em1 =665 and Em2 620) in a ViewLux plate reader.
Potency means the concentration at half of the fitted maximal effect.

Row | Compound | activity, negative = IMPase inhibition | Potency
1 | COc1cccc(Cn2c(=O)c(-c3cc(F)cc(F)c3)nc3cnc(OC)nc32)c1 | 0.937% | –
2 | O=C1CN(c2nc(-c3ccccc3)c3cc(Br)ccc3n2)c2ccccc2N1 | – | 12.6 µM (active)
3 | C/C=C(\C)C(=O)O[C@H]1CC(C)=C2C(=O)C=C(C)C2[C@@H]2OC(=O)[C@@](C)(OC(=O)C=C(C)C)C21 (stereo partly specified) | -1.2% | –
4 | Cc1ccc(-c2cccc([C@H]3[C@@H]4C=CC[C@@H](C)[C@@H]4C(=O)N3Cc3ccccc3)c2)cc1 | 10% | –
5 | Cc1cc2oc(=O)cc(-c3ccccc3)c2c(C)c1/C=C/c1ccc(F)cc1 | -7.25% | –
6 | CC(=O)Nc1cc2ccc(OC(C)=O)cc2oc1=O | – | 8.91 µM (active)
7 | COC/C=C/C1=CC2=CC(=O)C(C)(OC(=O)CCC(=O)OC)C(=O)C2=CO1 (stereo unspecified) | 0.633% | –
8 | COC(=O)C1=C(C(=O)OC)[C@@H]2N(Cc3ccccc3)c3ccccc3[C@@]23C[C@@H](C(=O)OC)N(S(=O)(=O)c2ccc(C(F)(F)F)cc2)C3=N1 | 9.75% | –
9 | C[C@H]1Cc2c(COc3ccccc3)nc3c(c2CO1)CN(C(=O)NCc1ccco1)CC3 | -2.19% | –
10 | Cc1ccc2nc(-c3ccccn3)cc(C(=O)Nc3ccc4c(c3)OCO4)c2c1 | 4.54% | –
11 | C/C=C(\C)C(=O)OC1C(OC(=O)C2(C)OC2C)c2cc3ccc(=O)oc3cc2OC1(C)C (stereo unspecified) | 4.87% | –
12 | C=C1O[C@@](CO)(n2cnc3c(N)ncnc32)[C@H](O)[C@@H]1O | -2.98% | –
13 | COC1(C2=NCCN2)COc2ccccc2O1 (stereo unspecified) | 5.3% | –
14 | CCOC(=O)Cn1c(N)c(C(=O)OC)sc1=S | -4.7% [at 38.3 µM] | –
15 | CCOC(=O)c1c(C)nc(-c2ccccc2)nc1NC(=O)C(C)C | 2.09% [at 38.3 µM] | –
16 | O=C(NCc1cccs1)c1cc(-c2ccccn2)nc2ccc(Br)cc12 | – | 6.31 µM (active)
17 | CCOC(=O)C1=NO[C@@]2(C=C(Br)C(=O)[C@H]3O[C@H]32)C1 | 15.8% | –
18 | NC(=O)c1sc(-c2ccsc2)cc1N | -15.1% | –
19 | CCOC(=O)c1c(-c2ccc(C)cc2C)csc1NC(=O)CSc1nnnn1C | 9.77% [at 38.3 µM] | –
20 | Cc1ccc(NC(=O)O[C@@H]2C(=O)c3cc(Br)ccc3O[C@H]2c2ccc3c(c2)OCO3)cc1Br | 9.18% | –
21 | O=C(O)C[C@@H]1NC(=O)[C@H](Cc2ccccc2)NC1=O | -10.9% | –

Row | Compound | activity, negative = IMPase inhibition | Potency
22 | CC(=O)/C(C)=N/O | -3.22% | –
23 | COC(=O)CSc1nc(C2CC2)nc2ccccc12 | 3.22% [at 38.3 µM] | –
24 | CC[C@H](C)[C@@H](NC(=O)O[C@@H]1C(=O)c2cc(OC)ccc2O[C@H]1c1cccc(OC)c1)C(=O)OC | 18.9% | –
25 | O=C(O)COc1ccc(-c2nccc(-c3cccs3)n2)cc1 | – | 10 µM (active)
26 | CCN(CC)C(=O)c1sc2nc(-c3ccccc3)ccc2c1N | – | 10 µM (active)
27 | COc1ccc2c(c1)O[C@@H](c1ccc3c(c1)OCO3)[C@H](OC(=O)NCCc1ccc(OC)c(OC)c1)C2=O | -14.2% | –
28 | CCOC(=O)c1c(C)[nH]c2c1-c1ccccc1C(=O)C2=O | 12.6% | –
29 | Cc1ccc2nc(-c3ccncc3)cc(C(=O)Nc3ccc(OC(F)F)cc3)c2c1 | 16.8% | –
30 | COCc1cc(C)nc(SCC(=O)Nc2cccc(C)c2)c1C#N | – | 22.4 µM (active)
31 | COc1cccc(-n2c(=S)[nH]c3c(oc4ccccc43)c2=O)c1 | – | 12.6 µM (active)
32 | CCOC(=O)c1c(NC(=O)CSc2nnc(Cc3csc(N)n3)n2C)sc(C)c1C | 36% [at 38.3 µM] | –
33 | COC(=O)c1sc(=S)n(-c2ccccc2)c1N | 25.7% [at 38.3 µM] | –
34 | COc1cccc(Cn2c(=O)c(C)nc3cnc(Oc4ccccc4)nc32)c1 | 18.7% | –
35 | CCOC(=O)c1c(C)[nH]c(=S)c(C#N)c1-c1ccccc1 | – | 12.6 µM (active)
36 | COc1ccc(-c2nc3cnc(N(C)C)nc3n(Cc3cccs3)c2=O)cc1 | 1.78% | –
37 | CCN1C(=O)N[C@@H](c2ccccc2)C(C(=O)OC)=C1C | -7.94% | –
38 | CCCCCCCC[C@@H](O)/C=C/C=C/C=C\[C@@H](O)CCCC(=O)O | 6.73% | –
39 | COc1cc(OC)c2c(-c3cccc(-c4cccc(N)c4)c3)cc(=O)oc2c1 | 16.6% | –
40 | CC(=O)c1sc(NC(=O)c2ccc(C)cc2)nc1C | – | 12.6 µM (active)
41 | CCCCC/C=C\C/C=C\C/C=C\CCCCCCC(N)=O | 7.82% | –
42 | S=C(NCCCc1cnc[nH]1)NCCCN(Cc1ccc(Cl)c(Cl)c1)c1ccc(Br)cn1 | 2.14% | –

Row | Compound | activity, negative = IMPase inhibition | Potency
43 | O=C(NCc1ccccn1)c1cc(Br)ccc1Cl | 5.27% | –
44 | Cc1ccccc1-c1ccc(C(=O)O)s1 | -28.1% | –
45 | COc1ccc(-c2c(C)cc3oc(=O)cc(-c4ccccc4)c3c2C)cc1C=O | 2.81% | –
46 | COc1cccc(Cn2c(=O)c(-c3ccccc3)nc3cnc(OC)nc32)c1 | 24.5% | –
47 | COc1cccc([C@@H]2Oc3ccc(Br)cc3C(=O)[C@H]2OC(=O)NCCc2ccc(OC)c(OC)c2)c1 | 10.1% | –
48 | COC(=O)C1=C(C(=O)OC)[C@@H]2N(C)c3ccccc3[C@@]23C[C@@H](C(=O)OC)N(S(=O)(=O)c2ccc(Br)cc2)C3=N1 | 2.46% | –
49 | O=C(NCc1ccco1)O[C@@H]1C(=O)c2cc(Br)ccc2O[C@H]1c1ccc2c(c1)OCO2 | 7.71% | –
50 | C=CC(C1=CC(=O)C=CC1=O)c1ccc(O)cc1 (stereo unspecified) | 38.9% | –
51 | Cn1c(-c2ccco2)nc2cc3ccccc3cc21 | -7.17% [at 38.3 µM] | –
52 | CC(C)[C@@H]1NC(=O)[C@H](Cc2ccccc2)NC(=O)[C@@H](CC(=O)O)NC(=O)CNC(=O)[C@H](CCCNC(=N)N)NC1=O | 7.05% | –
53 | Cc1ccc(-c2cc(C(=O)NCc3cn(C)nc3C)c3cc(Br)ccc3n2)cc1 | -14.7% | –
54 | CC(N)(C(=O)O)c1ccc(-c2nn[nH]n2)cc1 (stereo unspecified) | -8.09% | –
55 | CC1=C(/C=C/C(C)=C/C=C/C(C)=C/C=C/C=C(C)/C=C/C=C(C)/C=C/C(=O)[C@]2(C)C[C@@H](O)CC2(C)C)C(C)(C)C[C@H](O)C1 | -2.06% | –
56 | COc1cccc([C@@H]2Oc3ccc(Br)cc3C(=O)[C@H]2OC(=O)NCc2ccc3c(c2)OCO3)c1 | 9.58% | –
57 | Brc1ccc(C2=NCCC(c3ccccc3)O2)cc1 (stereo unspecified) | 4.94% | –
58 | CC(=O)[C@H](C(c1ccccc1)N1CCOCC1)N1CCOCC1 (stereo partly specified) | -10.4% | –
59 | Cc1cc(NCc2ccco2)n2c(nc3ccccc32)c1C#N | 20.5% [at 38.3 µM] | –
60 | NNc1nnc(NN)c2ccccc12 | 11.6% | –
61 | O=C(CSc1nc(C2CC2)nc2ccccc12)Nc1ccc2c(c1)OCCO2 | 18.1% [at 38.3 µM] | –
